# Experimental data taken from PubChem BioAssay AID2417 (National Center for Advancing Translational Sciences (NCATS), 2010).
# In all, about 140,000 compounds went through this assay and about 4,300 (3.1%) were called active. Another 21% or so got no clear call; they are omitted.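 How the source made its calls: active means readout at or below -70, meaning at least 70% loss of cells showing the perinucleolar compartment, a nuclear body marking cancer cells; inconclusive means readout between -30 and a set limit; inactive means the rest.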 The full list was thinned out, with actives kept by preference.
# Assay: High Content Assay for Compounds that inhibit the Assembly of the Perinucleolar Compartment;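 further: plate controls were DMSO wells for no effect and camptothecin positive control wells for full effect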
# Conditions: PC3M PTB-GFP, PNC prevalence imaging, 16 h; at 10 µM; stronger effect = lower value
# In short: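 PC3M cells stably expressing PTB-GFP, 750–1000 cells/well, treated 16 h at 37 °C with compound (23 nl of library stock), in duplicate. After paraformaldehyde fixation and Hoechst stain, imaged at 20x; PNC prevalence scored by image analysis.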
row,Compound,"activity change (PNC), negative = inhibition"
1,COc1cccc(NC(=S)NCc2ccco2)c1,14.5% (inactive)
2,COc1ccc(/C(N)=N/OC(=O)Cc2ccccc2)cc1,17.5% (inactive)
3,CCCCCC(=O)Nc1ccc(S(=O)(=O)Nc2ccc(Cl)nn2)cc1,31.2% (inactive)
4,O=C(Nc1ccn(Cc2ccccc2)n1)c1n[nH]c([N+](=O)[O-])c1Cl,5.38% (inactive)
5,Cc1ccc(N(Cc2cc3ccccc3[nH]c2=O)C(=O)c2cccs2)cc1,4.02% (inactive)
6,Cc1ccc(C(=O)c2c(NC(=O)c3ccncc3)sc3c2CCCC3)cc1,-86.2% (active)
7,CCOC(=O)C1CCc2nc3ccccc3c(=O)n21 (stereo not given),-123% (active)
8,CCOc1ccc(C(=O)NC2CCN(C(=O)Nc3ccccc3OC)CC2)cc1,37.5% (inactive)
9,O=C(CN1C2=NCCN2c2ccccc21)c1cccs1,-2.86% (inactive)
10,NC1=NC(=O)C(Cc2cccc(Cl)c2Cl)S1 (stereo not given),-13.4% (inactive)
11,COc1ccc(NC(C(=O)Nc2cccc(C(C)=O)c2)c2ccccc2)cc1 (stereo not given),18.3% (inactive)
12,COc1ccc(NC(=O)Nc2ccc3nc(C)c(C)nc3c2)cc1,5.41% (inactive)
13,COC(=O)C1C(=O)NCC1c1ccc(C)cc1 (stereo not given),-2.49% (inactive)
14,Cc1ccc(C)c(S(=O)(=O)N2CC(=O)Nc3ccccc32)c1,-86.7% (active)
15,Cn1nnnc1SCC(=O)N1CCN(Cc2ccccc2)CC1,29.1% (inactive)
16,CCOc1cccc(-n2nnnc2-c2ccc(OC)cc2)c1,-83.5% (active)
17,OCCNCCOc1ccc(Cl)c(Cl)c1,32.5% (inactive)
18,Cc1ccc2c(c1)C(c1ccccc1)N(C(=O)c1ccc(S(=O)(=O)N3CCOCC3)cc1)CC(=O)N2 (stereo not given),7.14% (inactive)
19,CCOC(=O)c1c(NC(=O)c2ccc(Br)o2)sc2c1CCCC2,2.82% (inactive)
20,Fc1ccc2c(c1)C(c1cccnc1)=NNC(c1cccs1)=N2,17.9% (inactive)
21,CCCc1nc2c([nH]1)C(c1cccnc1)C(C#N)=C(N)O2 (stereo not given),7.34% (inactive)
22,CCNc1ccc(C(=O)OCC(=O)N2c3ccccc3NC(=O)C2(C)C)cc1[N+](=O)[O-],-112% (active)
23,COc1ccccc1-c1nnc(NC(=O)c2ccc3ncsc3c2)o1,-121% (active)
24,NS(=O)(=O)c1ccc(NC(=O)COC(=O)C2(c3ccc(F)cc3)CCCC2)cc1,50% (inactive)

row,Compound,"activity change (PNC), negative = inhibition"
1,O=C(c1cccc(C(=O)N2CCc3ccccc32)n1)N1CCc2ccccc21,8.65% (inactive)
2,CSc1ccccc1NC(=O)c1cc(C2CC2)on1,-108% (active)
3,CCN1CN(Cc2ccccc2)CNC1=S,-4.78% (inactive)
4,N#CC1=C(SCc2ccc(C#N)cc2)N=C(N)C(c2nc(-c3ccccc3)cs2)C12CCCCC2 (stereo not given),-112% (active)
5,CCOC(=O)C1=C(C)N=C2c3ccccc3C(=O)C2C1c1ccc(Br)cc1 (stereo not given),-24.2% (inactive)
6,CC(C)(C)NC(=O)C(=O)NCc1ccncc1,-17.6% (inactive)
7,Cc1nn(-c2ccccc2)c(Cl)c1/C=C/C(=O)c1ccc(O)cc1,-91.6% (active)
8,O=C(CSCc1ccc(Cl)cc1)N1CCN(Cc2ccc3c(c2)OCO3)CC1,-86.5% (active)
9,O=C(CSc1nc(-c2ccco2)cc(C(F)(F)F)n1)N1CCc2ccccc2C1,-123% (active)
10,Cc1cc(C)cc(NC(=S)NCc2ccc(F)cc2)c1,35.9% (inactive)
11,O=C(NC1CC1)c1cccc(Br)c1,8.13% (inactive)
12,COc1ccccc1OCc1ccc(C(=O)N2CCN(C)CC2)o1,-19.3% (inactive)
13,C/C(=N/NC(=O)c1ccc(Br)o1)c1ccc(C)o1,-24.9% (inactive)
14,COC(=O)Cc1ccc(OCC(=O)Nc2ccc(OC(F)(F)F)cc2)cc1,-17.1% (inactive)
15,COCC(C)n1c(SCc2ccc(C(=O)OC)o2)nc2ccccc2c1=O (stereo not given),1.64% (inactive)
16,COC(=O)c1cn(-c2ccccc2)nc1-c1cccnc1,-22.9% (inactive)
17,O=C(C(Cl)Cl)N1CCN(c2ccccn2)CC1,42.3% (inactive)
18,O=C(c1ccc2c(c1)OCO2)N1CCOCC1,-100% (active)
19,O=C(Cc1ccc(S(=O)(=O)N2CCOCC2)s1)NCCC(c1ccccc1)c1ccccc1,44.4% (inactive)
20,O=S(=O)(/N=C(/Nc1ccccn1)c1ccccc1)c1ccc(Cl)cc1,-25.2% (inactive)
21,COCCOC(=O)C1=C(C)NC(=O)CC1c1cc2c(cc1Br)OCO2 (stereo not given),63.3% (inactive)
22,Cc1ccc(C2C3=C(Nc4[nH]n(-c5ccccc5)c(=O)c42)c2ccccc2C3=O)cc1 (stereo not given),-4.45% (inactive)
23,Cc1ccc(Cl)cc1N1CCN(C(=O)c2cccc3c(=O)c(C)c(-c4ccccc4)oc23)CC1,2.98% (inactive)
24,O=C(/C=C/NCc1ccc(F)cc1)c1ccccc1,-6.98% (inactive)

row,Compound,"activity change (PNC), negative = inhibition"
1,OCCCN1c2ccccc2Nc2nnc(-c3ccccc3)cc21,-15.1% (inactive)
2,O=C(COC(=O)c1c2c(nc3ccccc13)/C(=C\c1cccs1)CCC2)Nc1ccccc1Cl,-25.2% (inactive)
3,COc1ccc(C)cc1NC(=O)C(Sc1ccccc1)c1ccccc1 (stereo not given),-2.98% (inactive)
4,CCOc1cccc(NC(=O)CC#N)c1,-1.74% (inactive)
5,Nc1nc(SCC(=O)NCCN2CCOCC2)nc2sc3c(c12)CCC3,3.5% (inactive)
6,CSc1ccccc1NC(=O)Cc1ccc(Br)cc1,27% (inactive)
7,O=C(Nc1c2c(nc3ccccc13)CCCC2)c1ccccc1Br,-109% (active)
8,Cc1nc2ccccc2cc1OCc1ccc(F)cc1,41.2% (inactive)
9,CCN(CC)c1ccc(S(=O)(=O)N2CCOCC2)cc1NC(=O)CSc1cccc[n+]1[O-],11.8% (inactive)
10,COCC(=O)Nc1cc(C(=O)OC)cc(C(=O)OC)c1,0.32% (inactive)
11,CC(C)(C)c1cc(C(=O)NCc2cccnc2)ccn1,47.5% (inactive)
12,O=C(CSCc1ccc(Cl)cc1)N1CCCCC1,0.451% (inactive)
13,Cc1cc2oc(C(=O)Nc3c(C)n(C)n(-c4ccccc4)c3=O)c(C)c2cc1Cl,2.22% (inactive)
14,CCOC(=O)C1C(=O)C=C(c2ccc(OC)cc2)CC1c1ccco1 (stereo not given),27.1% (inactive)
15,Cc1nc2c(c(=O)n1Cc1ccco1)c1nc3ccccc3nc1n2Cc1ccccc1,32.1% (inactive)
16,NS(=O)(=O)c1ccc(CCNC(=S)Nc2ccc(S(N)(=O)=O)cc2)cc1,74.6% (inactive)
17,Cc1ccc(N(CC(=O)Nc2cccc(N(C)S(C)(=O)=O)c2)S(C)(=O)=O)cc1,24.2% (inactive)
18,O=C(COc1ccc(Cl)cc1)NCCSc1ccccc1,8.59% (inactive)
19,COc1ccc(C(=O)Nc2nc(-c3ccc(OC)cc3)c(-c3ccc([N+](=O)[O-])cc3)s2)cc1,-23.3% (inactive)
20,COc1ccc(CCNC(=O)CCCCn2c(=O)[nH]c3ccccc3c2=O)cc1OC,-14.6% (inactive)
21,Cc1onc(-c2ccccc2)c1C(=O)NNC(=S)NC(=O)c1ccc(F)cc1,19.1% (inactive)
22,Brc1ccc(C2CC(c3ccccc3)=Nc3ccccc3N2)cc1 (stereo not given),-29.2% (inactive)
23,COC(=O)/C(C#N)=C/c1occc1C,11.3% (inactive)
24,Cc1ccc(NC(=O)CSCC(=O)NC2CCCCC2)cc1,13.8% (inactive)

row,Compound,"activity change (PNC), negative = inhibition"
1,COc1ccc(Nc2ncc(C(=O)N3CCN(c4ccccc4OC)CC3)c3ccccc23)cc1,37.3% (inactive)
2,COc1ccc(S(=O)(=O)N2CCCCC2)cc1Br,-11% (inactive)
3,Cc1cc(C(=O)N/N=C/c2cc([N+](=O)[O-])cc(C)c2O)n[nH]1,-128% (active)
4,CCn1cc(CNC(=O)c2cc([N+](=O)[O-])c(C)c([N+](=O)[O-])c2)cn1,4.07% (inactive)
5,S=C(NCCc1ccccc1)NCC1CCCO1 (stereo not given),-9.43% (inactive)
6,O=C(Cc1ccccc1)NNS(=O)(=O)c1ccc([N+](=O)[O-])cc1,3.03% (inactive)
7,O=C(CN1CCN(C(=O)c2cccc(F)c2)CC1)Nc1ccccc1F,6.16% (inactive)
8,CCOc1ccc2nc(NC(=O)c3cc([N+](=O)[O-])ccc3N3CCOCC3)sc2c1,-84.5% (active)
9,COC(=O)NNC(=O)C1CCC(C)CC1 (stereo not given),21.6% (inactive)
10,Cc1ccc(-n2nc3cc(C)c(NC(=O)c4cccnc4)cc3n2)cc1,22.4% (inactive)
11,Brc1ccc(OCCn2ccnc2)cc1,-118% (active)
12,CNC(=O)CSc1nnnn1-c1ccc(C)cc1C,-10.4% (inactive)
13,COc1ccc(OCCNS(=O)(=O)Cc2ccccc2)cc1,21.5% (inactive)
14,O=C(O)CSCC(=O)Nc1cccc(C(F)(F)F)c1,-17.2% (inactive)
15,Cc1c(NC(=O)Nc2ccccc2Cl)sc(=S)n1C,-119% (active)
16,Cc1ccc(C(=O)COC(=O)CCCC(=O)NC2CCCCC2)cc1[N+](=O)[O-],17% (inactive)
17,Cc1ccn(-c2cccc(-n3ccc(C)n3)n2)n1,-4.25% (inactive)
18,CC(=O)NNC1=Nc2ccccc2N(C)C(C)C1 (stereo not given),41.2% (inactive)
19,Cc1[nH]c2ccccc2c1C(=O)CSCC(=O)O,-15.7% (inactive)
20,O=C1CCCc2nn(-c3ccccc3)nc21,-100% (active)
21,Cc1cc(=O)n2nc(N3CCCC(C(=O)NCCC4=CCCCC4)C3)sc2n1 (stereo not given),6.76% (inactive)
22,CC(C)OCCCNC(=O)c1cc(Sc2ccc(F)cc2)nc2ccccc12,-1.71% (inactive)
23,Cc1noc(C)c1C(=O)N1CCOCC1,0.83% (inactive)
